Only a sample is shown.
aSyn 5UTR act – Activators working through SNCA 5'UTR binding (MLPCN); 7.1% of 300,000 active; activity score, % (tested at 7.5 µM), hits read low; alpha-synuclein 5'UTR reporter, activators screen; AID 1814; in the data active means activity score below about -60%
* = called active by the depositor.

What do the screens show for `Cc1cc(NS(=O)(=O)c2ccc(NC(=O)c3cc4c(=O)n5ccccc5nc4s3)cc2)nc(C)n1`?
aSyn 5UTR act: -79.2*

What do the screens show for `O=C1c2ccccc2C(Nc2ccc3c(c2)OCCO3)N1c1ccc(Cl)cn1` (stereo not drawn)?
aSyn 5UTR act: -75.9*

How did COc1ccc(O)c(C(=O)C2c3ccccc3C(=O)N2c2ccc(C)cc2)c1 (stereo not drawn) do in these assays?
aSyn 5UTR act: -116.2*

Results for Cc1ccc(Cn2ccc(-c3cnc(-c4ccccc4)s3)n2)cc1 ?
aSyn 5UTR act: -128.1*

What do the screens show for `COc1cccc(-c2cc(C(=O)NCCCn3ccnc3)c3ccccc3n2)c1`?
aSyn 5UTR act: -69.9*

Results for CCOC(=O)C1CCN(Cc2c(O)ccc3ccccc23)CC1 ?
aSyn 5UTR act: -107.6*

Results for CCOC(=O)c1c(C)nc(-c2ccccc2)nc1N ?
aSyn 5UTR act: -119.6*

What do the screens show for `Cc1cc2oc(C(=O)Nc3c(C)n(C)n(-c4ccccc4)c3=O)c(C)c2cc1C`?
aSyn 5UTR act: -63.5*

How did O=C(NCCN1C(=O)C2C3C=CC(C3)C2C1=O)Nc1ccc(Br)cc1 (stereo not drawn) do in these assays?
aSyn 5UTR act: -143.8*

How did Cc1cc(NC(=O)c2ccccc2Cl)no1 do in these assays?
aSyn 5UTR act: -68.1*

Results for O=c1sc2ccccc2n1CCCOc1ccccc1 ?
aSyn 5UTR act: -137.0*

What do the screens show for `Cc1ccc(NC(=O)c2cc(F)c(F)cc2Cl)nc1`?
aSyn 5UTR act: -130.0*

What do the screens show for `COc1ccccc1OCC(=O)NC1CCCCCC1`?
aSyn 5UTR act: -76.4*

How did COc1ccc2[nH]c3nc(SC(C)C)nnc3c2c1 do in these assays?
aSyn 5UTR act: 58.3

What do the screens show for `Cc1cc2sc3ccc(C#CC4(O)CCCCC4)cc3c(=O)c2cc1C`?
aSyn 5UTR act: 102.2

Results for Cc1ccc(NC(=O)OCc2cc(-c3ccccc3)on2)cc1 ?
aSyn 5UTR act: -92.8*

What do the screens show for `CCN(CC)c1ccc2c(-c3ccc(S(=O)(=O)O)cc3S(=O)(=O)[O-])c3ccc(=[N+](CC)CC)cc-3oc2c1`?
aSyn 5UTR act: 80.2

Results for CC(=O)Nc1ccc2nc(-c3ccco3)[nH]c2c1 ?
aSyn 5UTR act: -72.9*

How did Cc1ccc(-c2cc(-c3ccccc3O)nc(N/N=C/c3cccnc3)n2)cc1 do in these assays?
aSyn 5UTR act: -99.6*

What do the screens show for `Cc1c(/C=C/C(=O)c2ccc(Cl)s2)cnn1C`?
aSyn 5UTR act: -163.0*

What do the screens show for `Cc1ccc(NC(=O)n2ncc3c(C)cccc32)cc1F`?
aSyn 5UTR act: -70.9*

Results for CSc1ccccc1C(=O)Nc1ccc2c(c1)CCC2 ?
aSyn 5UTR act: -135.2*

What do the screens show for `Cc1ccc(O)c(C=Nc2cc(C)ccc2O)c1`?
aSyn 5UTR act: -91.7*

How did COc1ccc(OC)c(Nc2nc(-c3sc(NC(=O)c4ccccc4)nc3C)cs2)c1 do in these assays?
aSyn 5UTR act: -243.7*

How did COc1ccc(OC)c(NC(=O)c2ccccc2OC(C)=O)c1 do in these assays?
aSyn 5UTR act: -68.9*

How did CN(C)CCOc1nc(-c2ccccc2)nc2c1oc1ccccc12 do in these assays?
aSyn 5UTR act: -87.8*

How did Cc1ccc2nc(-c3ccc(NC(=O)CCN4C(=O)c5ccccc5C4=O)cc3)sc2c1 do in these assays?
aSyn 5UTR act: -171.3*

Results for COc1ccc(-c2nc(-c3ccc(NC(=O)c4ccc(Br)o4)cc3)no2)cc1OC ?
aSyn 5UTR act: -136.4*

Results for CCOC(=O)c1sc(=NC(=O)c2ccc(C)cc2)n(C)c1C ?
aSyn 5UTR act: -195.9*

How did Cc1cccc(/C=C/C(=O)c2ccc(N3CCOCC3)cc2)c1 do in these assays?
aSyn 5UTR act: -114.3*

How did C/C(=N\NC(=O)COc1ccc(C(C)(C)C)cc1)c1ccc(-n2ccnc2)cc1 do in these assays?
aSyn 5UTR act: -132.7*

Results for COc1cccc2sc(Nc3nnc(-c4ccccc4Cl)o3)nc12 ?
aSyn 5UTR act: 66.3

Results for CCc1nnc(NC(=O)C2Cc3ccccc3CN2S(=O)(=O)c2ccc(C)cc2)s1 (stereo not drawn) ?
aSyn 5UTR act: -81.2*

How did C=CCn1c(C)cc(C2=NNC(=NCc3ccccc3)SC2)c1C do in these assays?
aSyn 5UTR act: -181.6*

How did N/C(=N\OC(=O)c1ccc2c(c1)OCO2)c1ccc(Cl)cc1 do in these assays?
aSyn 5UTR act: -165.0*

How did COc1nc(NCc2ccco2)nc(NC2CCCCC2)n1 do in these assays?
aSyn 5UTR act: -94.2*

How did COc1cccc(C(=O)Nc2cccc(-c3ccc(N4CCOCC4)nn3)c2)c1 do in these assays?
aSyn 5UTR act: -72.2*

Results for CCOC(=O)N1CCN(C(=O)c2cc(COc3ccc(F)cc3F)on2)CC1 ?
aSyn 5UTR act: -65.2*

Results for Cc1ccc(NC(=S)Nc2ccc(OC(F)F)c(Cl)c2)cc1F ?
aSyn 5UTR act: -105.1*

Results for CS(=O)(=O)N1CCc2cc(C(=O)OCC(=O)c3ccccc3)ccc21 ?
aSyn 5UTR act: -138.3*

What do the screens show for `O=C(O)c1ccc(N=NN2CCCCCC2)cc1`?
aSyn 5UTR act: -167.5*

Results for CC(=O)C1=C(C)OC(N)=C(C#N)C1c1cc([N+](=O)[O-])ccc1Cl (stereo not drawn) ?
aSyn 5UTR act: -69.0*

How did CC(=O)c1sc(N/N=C/c2cccc([N+](=O)[O-])c2)nc1C do in these assays?
aSyn 5UTR act: -169.6*

Results for COc1ccc(O)c(C(=O)CC(=O)c2ccccc2C)c1 ?
aSyn 5UTR act: -99.6*

How did N/C(=N\NC(=O)Nc1ccc(Cl)cc1)c1ccccn1 do in these assays?
aSyn 5UTR act: -113.6*

How did O=C(Nc1nc(-c2nc3ccccc3s2)cs1)c1ccc(S(=O)(=O)N2CCOCC2)cc1 do in these assays?
aSyn 5UTR act: -75.2*

Results for N#C/C(=C\C=C\c1ccccc1[N+](=O)[O-])C(=O)NC1CCCCC1 ?
aSyn 5UTR act: -131.6*

Results for Cc1cc(C)cc(NC(=O)CSc2nnc(-c3ccccc3C)o2)c1 ?
aSyn 5UTR act: -119.3*

How did COc1ccc(OC)c(/C=N\Nc2nccs2)c1 do in these assays?
aSyn 5UTR act: -65.1*

How did OCCOCCNc1ncnc2c1cnn2-c1ccccc1 do in these assays?
aSyn 5UTR act: -137.5*

What do the screens show for `Fc1ccccc1N=C1NN=C(c2ccccc2)CS1`?
aSyn 5UTR act: -199.2*

How did O=C(NCCc1ccccc1)c1ccc2c(c1)OCCO2 do in these assays?
aSyn 5UTR act: 105.8

What do the screens show for `COc1ccc(-c2csc(N3CCC(c4ccccc4)C3)n2)cc1` (stereo not drawn)?
aSyn 5UTR act: -114.1*

Results for O=C(Nc1ccc2c(c1)OCCO2)c1c(F)cccc1F ?
aSyn 5UTR act: -122.3*

Results for CCOc1ccc(/C=C2\SC(=S)N(CCC(=O)O)C2=O)cc1 ?
aSyn 5UTR act: 114.6

What do the screens show for `CC(C)(C)c1ccc(OCc2ccc(C(=O)NCc3cccnc3)o2)cc1`?
aSyn 5UTR act: -133.1*

What do the screens show for `CC(=O)Nc1nc(-c2ccc(Cl)cc2)nc(C)c1C(C)=O`?
aSyn 5UTR act: -111.2*

Results for COC(=O)c1c(-c2ccc(C)cc2)csc1NC(=O)c1c(-c2ccccc2)noc1C ?
aSyn 5UTR act: 67.9

How did CC1CC(=O)c2cnc(Nc3ccccc3)nc2C1 (stereo not drawn) do in these assays?
aSyn 5UTR act: -133.6*

Results for Clc1nc2sccn2c1/C=N/n1cnc2ccccc21 ?
aSyn 5UTR act: -147.6*

How did COc1cc2c(cc1NC(=O)COC(=O)[C@@H](NS(=O)(=O)c1cccc(Cl)c1)C(C)C)oc1ccccc12 do in these assays?
aSyn 5UTR act: -103.0*

What do the screens show for `Cc1ccnc(N/N=C/c2ccccc2)n1`?
aSyn 5UTR act: -89.6*

How did CCOc1ccc(NC(=O)c2cc3ccccc3cc2O)cc1 do in these assays?
aSyn 5UTR act: -201.0*

Bioassay records (PubChem BioAssay)
